Rows were chosen to be rich in hits. Some 6.7% of all compounds tested hit in one or more screens of this group.
BoNT-F LC inh: blocks Botulinum neurotoxin F light chain protease; Multiplex microsphere protease cleavage assay, flow cytometry; inhibition, % at 10 µM; 360,000 tested, 0.22% active; AID 588497; in the data active = inhibition above about 35%, passing the limit was not always enough; inconclusive = no clear call, values can overlap the other calls; note: plate controls were buffer without enzyme for full effect and enzyme alone for no effect
GDH-TPI inh: counter-screen for M. tuberculosis FBA inhibitors: GDH-TPI coupled enzymes; GDH-TPI coupled enzyme counterscreen, NADH absorbance; inhibition, % at 4.8 µM; 360,000 tested, 1.2% active; AID 588335; in the data active = inhibition above about 30%;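 note: 0% = DMSO wells and 100% = wells lacking the enzyme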
BoNT A protease: blocks Botulinum neurotoxin A light chain protease; multiplex microsphere protease substrate cleavage, flow cytometry; inhibition, % at 10 µM; 360,000 tested, 0.17% active; note: plate controls were buffer without enzyme for full effect and enzyme alone for no effect
Autofluor counter: compound fluorescence in toxin protease inhibitor counterscreen. 360,000 tested, 3.1% active. fluorescence intensity (concentration not given with the values). compound autofluorescence counterscreen, microsphere flow cytometry; stronger effect = higher value; in the data active = fluorescence intensity above about 16000; inconclusive = no clear call, values can overlap the other calls
Anthrax LF prot: inhibitors of Bacillus anthracis lethal factor protease; P15917; multiplex microsphere protease cleavage assay, LF; inhibition, % at 10 µM; 360,000 tested, 0.12% active; note: plate controls were buffer without enzyme for full effect and enzyme alone for no effect
Target sequence (P15917 whole entry, looked up): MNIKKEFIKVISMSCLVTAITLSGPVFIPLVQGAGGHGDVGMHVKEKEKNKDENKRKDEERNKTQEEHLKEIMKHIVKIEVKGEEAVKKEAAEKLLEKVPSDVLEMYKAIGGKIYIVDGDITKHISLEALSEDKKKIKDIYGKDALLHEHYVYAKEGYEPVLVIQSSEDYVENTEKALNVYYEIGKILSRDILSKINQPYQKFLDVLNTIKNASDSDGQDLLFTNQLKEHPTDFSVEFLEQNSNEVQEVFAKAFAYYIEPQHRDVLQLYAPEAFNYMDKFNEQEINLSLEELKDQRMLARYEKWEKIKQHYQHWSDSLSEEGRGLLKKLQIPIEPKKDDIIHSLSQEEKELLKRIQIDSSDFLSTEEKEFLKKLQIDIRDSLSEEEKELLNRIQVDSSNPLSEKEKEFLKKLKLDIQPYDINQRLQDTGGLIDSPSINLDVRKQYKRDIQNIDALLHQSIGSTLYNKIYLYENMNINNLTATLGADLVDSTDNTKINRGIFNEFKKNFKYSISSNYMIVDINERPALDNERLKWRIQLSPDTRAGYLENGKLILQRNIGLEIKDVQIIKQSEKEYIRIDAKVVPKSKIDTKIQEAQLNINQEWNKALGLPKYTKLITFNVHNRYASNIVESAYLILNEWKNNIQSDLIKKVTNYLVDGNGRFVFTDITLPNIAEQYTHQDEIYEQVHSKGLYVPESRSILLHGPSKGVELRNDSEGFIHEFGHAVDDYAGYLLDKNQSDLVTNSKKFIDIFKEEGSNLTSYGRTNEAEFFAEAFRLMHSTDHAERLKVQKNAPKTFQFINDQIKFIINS
Mtb FBA inh: inhibitors of M. tuberculosis fructose-bisphosphate aldolase. P9WQA3. purified M. tuberculosis FBA, fluorescence read-out. inhibition, % at 1 µM. 360,000 tested, 2.3% active; in the data active = inhibition above about 27%;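 note: 0% = vehicle and 100% = reference inhibitor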
The depositor's hits bear a star; ? = inconclusive; . = not tested or not shown; + = active, no number. Cut-off read from the data, not from the text of the source, unless noted: active = inhibition above about 30%; inconclusive = no clear call, values can overlap the other calls; inactive = below that.

SMILES	BoNT-F LC inh	GDH-TPI inh	BoNT A protease	Autofluor counter	Anthrax LF prot	Mtb FBA inh
COc1ccc(NC(=O)Oc2ccccc2)cc1Cl	-7	-12	-1	3454	7	-3
COc1cccc(-c2cc(C(=O)Nc3c(C)nn(Cc4ccccc4)c3C)no2)c1	10	-9	1	10684	-2	2
C/C=C/C(=O)OCC(=O)Nc1c(Cl)cccc1Cl	-3	6	-2	16870*	-1	-3
COc1ccc(OC)c2c(N3CC(C)OC(C)C3)cc(C(F)(F)F)nc12 (stereo not drawn)	-8	20	-1	6433	-6	5
O=C(Nc1ccc(C(=O)O)cc1)/C(=C\C=C\c1ccccc1)NC(=O)c1ccc(Br)cc1	5	31*	-1	5138	-4	-1
CC(Oc1ccc2ccc(=O)oc2c1)C(=O)NC1CCN(Cc2ccccc2)CC1 (stereo not drawn)	-3	20	-2	4415	-3	23
CN1CC(=O)N(CC(=O)Nc2ccc(N3CCOCC3)cc2)C1=O	7	0	1	4840	0	4
COc1ccc(-c2oc3cccnc3c2C#CCO)cc1	-4	32*	0	4104	-3	+
Cc1cc(C)c(S(=O)(=O)c2ccccc2)c(OC(=O)c2c(Cl)cccc2Cl)n1	5	3	0	3895	-3	3
COc1ccc(S(=O)(=O)N2CCOC23CCN(S(=O)(=O)c2cc(F)ccc2F)CC3)cc1	?	-2	-1	5736	0	-2
COc1cccc(OC)c1C(=O)NC(C)C12CC3CC(CC(C3)C1)C2 (stereo not drawn)	35*	-2	1	3724	4	2
CCCn1c(-c2ccc[nH]c2=O)nc2ccccc21	-5	3	-1	4563	-3	152*
Cc1ccc(-c2csc3nnc(SCC(=O)Nc4nsc(-c5ccccc5)n4)n23)cc1	4	2	?	21990*	-1	-1
O=c1oc2ccccc2cc1-c1nc2c(s1)CCc1ccccc1-2	18	0	64*	3123	27	5
COc1cc(C(=O)Nc2c(C)cc(C)cc2C)c(Br)c(OC)c1OC	-4	-1	0	2249	-4	-1
O=c1[nH]c(CO)nc2c1oc1ccccc12	-6	-4	0	2898	-10	2
N#Cc1nc(-c2cccs2)oc1N1CCN(c2ccccc2)CC1	-5	17	-3	20556*	-3	13
CSC(=Nc1cccc(C)c1)NC#N	0	3	0	1861	0	1
CN(C)C=Nc1ncc2c3ccccc3n(CCN(C)C)c2c1C#N	-4	33*	-1	2449	-2	7
O=C(N/N=C/c1cccnc1)c1cccc(N2CCCC2=O)c1	?	-5	?	4332	-10	-6
CCC(=NCCc1c[nH]c2ccccc12)c1c(O)n(C)c(=O)n(C)c1=O	2	3	0	22284*	0	2
OCCNCCCOc1ccc(Cl)cc1Br	-1	-4	0	22475*	-4	2
CCc1ccccc1NC(=O)CN1CCN(C(=O)CNC(=O)c2ccc(-c3ccccc3)cc2)CC1	-3	-5	-1	3774	-3	1
CC1(C)CC(=O)C2=C(C1)Nc1ccccc1NC2c1cccnc1 (stereo not drawn)	8	37*	0	3514	-6	2
O=c1cnnc(SCCc2ccccc2)[nH]1	3	3	1	23384*	-1	-5
SMILES	BoNT-F LC inh	GDH-TPI inh	BoNT A protease	Autofluor counter	Anthrax LF prot	Mtb FBA inh
O=C(NC(=S)Nc1ccccc1N1CCCC1)c1ccc(-c2cccc([N+](=O)[O-])c2)o1	0	30	?	19601*	-12	-4
Cn1c(=O)c2c(nc(CN3CCN(C(=O)c4ccco4)CC3)n2Cc2cccc(Cl)c2)n(C)c1=O	-1	-3	0	22343*	0	-8
COCCCNC(=S)N/N=C/c1cccc(OC)c1O	.	4	.	.	.	5
C[C@@H](O)CC(=O)O	-3	8	0	6642	-10	0
COC(=O)CC1(c2ccccc2)C(=O)c2ccccc2C1=O	-2	17	?	16568*	0	-1
Cn1c(N)c(C(=O)Nc2ccc3ccccc3c2)sc1=S	2	12	?	21788*	-1	1
O=C(Nc1cccc(C(F)(F)F)c1)c1ccc2nc(-c3ccco3)c(-c3ccco3)nc2c1	-7	20	63*	3371	28	3
CSc1c(C#N)c(N)c(C#N)c2c1COC(C)(C)C2	5	12	2	21535*	0	24
COc1ccc(CCn2c(N)c(S(=O)(=O)c3cccs3)c3nc4ccccc4nc32)cc1OC	-5	21	1	8196	-1	4
O=C(c1ccccc1)N1CCN(c2ccccc2)CC1	-6	11	0	2922	0	2
Nc1cc([N+](=O)[O-])ccc1O	-6	15	0	2701	-6	-23
COc1cc2ccc(-c3ccc4ccccc4n3)cc2cc1OC	2	21	0	2846	-12	26
CC(C)CN(C(=O)COC(=O)Cc1n[nH]c(=O)c2ccccc12)C1CCS(=O)(=O)C1 (stereo not drawn)	1	11	?	21604*	0	1
COc1ccccc1CC(=O)Nc1ccccc1C(=O)O	7	0	0	10896	1	5
CN1CCN(C2CN(C3CCCC3)S(=O)(=O)C2)CC1 (stereo not drawn)	-11	.	-2	4445	-12	1
CCOC(=O)c1cc(C(=O)NC(C)c2ccccc2)c(=O)[nH]c1C (stereo not drawn)	9	13	0	3602	13	-1
COc1ccc(CN2CCC(=O)NC2=O)cc1	-4	0	-6	25338*	0	1
CCCCOc1ccc(CN(C)c2ncnc(N)n2)cc1	1	14	?	22920*	-3	-5
COC(=O)c1c(-c2ccccc2)csc1N1C(=O)Nc2ccccc2N1O	0	13	0	1998	-2	2
COc1ccc(S(=O)(=O)N2CCNCC2)cc1OC	-1	9	0	2609	-1	-1
CCn1c(SCC(=O)OC)nnc1-c1c[nH]c2ccccc12	-2	-6	0	5256	-2	2
c1coc(CNc2c3c(nc4ncnn24)CCC3)c1	7	6	6	20732*	-3	2
Cc1cc(C)n(-c2nc(-c3ccccc3)cs2)n1	-1	8	1	4055	1	2

Assay outcomes (PubChem BioAssay)
